Bioassay records from PubChem.
Only some compounds are listed: those with a hit (about 12% of all), similar ones and a draw of the others.
Pf growth 96h = P. falciparum growth inhibition at 96 hour, primary screen for plastid delayed-death inhibitors | P. falciparum luciferase reporter growth, 96 h | 320,000 tested, 6.9% active | Potency, µM (top dose mostly 28.7 µM), for inactives: top-dose activity change, negative = inhibition, actives largely listed as inhibitors; also: % is scaled to controls: 0 for no effect and ±100 for the full control effect
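P. falciparum expressing integrated firefly luciferase grown in erythrocytes (2% hematocrit, 0.05% parasitemia final) with compounds for 96 hours at 37 C, 5% CO2. Growth inhibition read as loss of luminescence after adding luciferase detection reagent.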
Pf growth 48h = inhibits P. falciparum growth in the first generation, 48 h; Potency, µM (doses to about 28.7 µM), inactives show top-dose activity change, negative = inhibition, hits mostly inhibitors; 310,000 tested, 5.9% active; P. falciparum luciferase growth in erythrocytes, 48 h; AID 504832; also: % is scaled to controls: 0 for no effect and ±100 for the full control effect
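Luciferase-expressing P. falciparum in infected erythrocytes (2% hematocrit, 0.1% parasitemia final) in RPMI 1640/0.5% Albumax were exposed to compound for 48 hours at 37 C, 5% CO2; growth read as luminescence.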
SARS PLpro yeast = blocks SARS-CoV papain-like protease in a yeast assay; AID 485353; Potency, µM (doses to about 32.9 µM), for the others: at the top dose activity, positive = growth rescue, most hits filed as activators; S. cerevisiae expressing SARS-CoV PLpro, growth rescue; 330,000 tested, 0.19% active; calls by dose curve; also: 0% is about no effect; nearly all actives have a fitted effect of over 55% in size
Sm TGR inh = S. mansoni TGR enzyme inhibition; AID 485364; purified TGR, DTNB reduction, TNB absorbance 405 nm; 360,000 tested, 3% active; Potency, µM (series often up to 114 µM), without a hit: top-dose activity change, negative = inhibition, most hits filed as inhibitors; Q962Y6; also: % is scaled to controls: 0 for no effect and ±100 for the full control effect; nearly all actives have a fitted effect of over 60% in size
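TGR 20 nM + NADPH 100 uM (dispensed conc.), cpd preinc 15 min RT; start with NADPH (500 uM addition) then DTNB (15 mM addition). Kinetic TNB absorbance, 405 nm filter. Four-parameter Hill fit across titration.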
Numbers without * were called inactive; ? = inconclusive; / = not tested or not shown; [ ] = remark or other dose. Unless noted, calls follow the shape of the dose curve; as a rule, active = well fitted curve in the direction sought with a large enough effect; inconclusive = small, poorly fitted or top-dose-only effect, or another doubt; inactive = no such curve, though single readings can be large; an effect the other way counts as inactive or inconclusive. Potency is read from the fitted curve at half-maximal effect.

SMILES	Pf growth 96h	Pf growth 48h	SARS PLpro yeast	Sm TGR inh
Cn1c(=NC(=O)c2ccc(S(=O)(=O)N3CCCc4ccccc43)cc2)sc2cc(F)ccc21	/	/	/	-14%
COC(=O)C1=C(CS(=O)(=O)c2cc(Cl)ccc2OC)NC(=O)NC1c1ccc(O)c(OC)c1 (stereo unspecified)	?	6%	-1%	-15%
O=C(CN1C2=NCCCN2c2ccccc21)c1ccc(Cl)cc1Cl	-9%	0.37µM*	-1%	0%
CCCn1c(SCC(=O)c2ccc3c(c2)NC(=O)CO3)nc2ccccc21	-27%	?	-4%	40µM*
Cc1cc(C)n(C(=O)/C=C/c2cccs2)n1	10%	25%	1%	-8%
COc1cc(OC)cc(-c2c(C#Cc3ccsc3)c3cc(-c4ccc(OC)c(OC)c4)ccc3n2C)c1	/	/	-3%	/
NC1=NC[C@H](Cc2ccccc2)N1CCc1cc(C(F)(F)F)cc(C(F)(F)F)c1	?	3.3µM*	1%	13%
COc1cc(C2C(C#N)=C(N)N(c3cccnc3)C3=C2C(=O)CC(C)(C)C3)ccc1O (stereo unspecified)	?	/	7%	-18%
Cc1oc(-c2ccccc2F)nc1CN1CCC(C(=O)NC2CCCCCCC2)CC1	34%	2%	-5%	11%
Cc1cc(C)n(CC(O)Cn2c3ccc(Cl)cc3c3cc(Cl)ccc32)c(=O)n1 (stereo unspecified)	/	?	-2%	8%
Cc1cc(N/N=C/c2ccc(F)cc2)nc(NCc2ccccc2)n1	?	0.41µM*	-2%	-22%
Cc1ccc(C)c2[nH]c(=O)c(CN(Cc3ccc4c(c3)OCO4)Cc3nnnn3Cc3ccco3)cc12	?	8.3µM*	0%	?
Cc1cccc(C)c1NC(=S)NCCc1ccc(O)c(O)c1	-20%	10µM*	-1%	7.9µM*
O=C(NCC1CCCO1)c1ccc2c(c1)N(Cc1ccccc1)C(=O)CS2=O (stereo unspecified)	-16%	?	4%	26%
COc1ccc2oc(C(=O)OCC(=O)N(C)CC(=O)Nc3ccc(C)cc3)c(C)c2c1	20%	9%	0%	-4%
Cc1cc(N2CCN(C)CC2)nc2ccc(NC(=O)c3cccnc3Cl)cc12	88%	/	-3%	0%
Cc1ccc(NC(=O)CSc2nnc(CNC(=O)c3ccco3)o2)cc1Cl	-14%	5%	1%	0%
O=C(C1CCCN(S(=O)(=O)c2cccc3nsnc23)C1)N1CCN(c2ccccn2)CC1 (stereo unspecified)	67%	12µM*	-3%	-18%
Cc1ccc(Cn2c(CN3CCC(C(=O)NCC(C)c4ccccc4)CC3)cc3ccccc32)cc1 (stereo unspecified)	/	/	/	-3%
COc1ccc(CCC(=O)NCCS(=O)(=O)N2CCN(c3ccccc3OC)CC2)cc1	38%	-9%	8%	-3%
CCCc1nc(NCCCOCC)c2nnn(Cc3ccccc3)c2n1	12µM*	5%	4%	7%
CCO[C@H]1OC(C(=O)NCc2nc3ccccc3[nH]2)=C[C@@H](C2CCCCC2)[C@@H]1CCCO	9.3µM*	?	0%	-11%
COc1ccc(S(=O)(=O)Nc2ccc3c(c2)C(=O)N([C@H](C)CO)C[C@H](C)[C@@H](CN(C)S(=O)(=O)c2cccs2)O3)cc1	/	/	3%	/
Cc1cc(C)cc(N2C(N)=NC(N)=NC2c2cccc(Cl)c2)c1 (stereo unspecified)	5%	1.2µM*	15%	11%
O=C(NNc1c2ccccc2nc2ccccc12)c1ccc(O)cc1	-102%	?	2%	-2%
SMILES	Pf growth 96h	Pf growth 48h	SARS PLpro yeast	Sm TGR inh
CCOC(=O)c1ccccc1NC(=O)CSc1nc(N)cc(N)n1	12µM*	2%	-21%	1%
O=C(Nc1ccc2c(c1)CCC2)C1CCCO1 (stereo unspecified)	/	90%	-3%	-8%
CC(=O)Oc1ccc(N2C(=O)C3C(C2=O)C2(C)C=CC3(C)O2)cc1 (stereo unspecified)	19%	15%	-56%	0.63µM*
O=C(NC1CCCC1)c1ccc2nc[nH]c2c1	-19%	4%	-1%	8%
Cc1cccc(C)c1NC(=O)CN(C)CC(=O)c1c(N)n(Cc2ccccc2)c(=O)n(C)c1=O	-12%	12µM*	-1%	5%
CCCNC(=O)c1c(NC(=O)C2COc3ccccc3O2)sc2c1CCCC2 (stereo unspecified)	10µM*	5%	6%	-12%
COc1ccccc1N1CCN(C(=O)C2CCC(Cn3c(=S)[nH]c4ccccc4c3=O)CC2)CC1 (stereo unspecified)	70%	10µM*	4%	-18%
COc1cc(C(=O)NCCc2sc(-c3ccc(C)cc3)nc2C)cc(OC)c1OC	/	/	/	0%
COc1c(N2CCN(C(=S)NCc3ccccc3)C(C)C2)c(F)cc2c(=O)c(C(=O)O)cn(C3CC3)c12 (stereo unspecified)	2.9µM*	9.3µM*	0%	19%
COc1cc(/C=N/Nc2cccc(C)c2)cc(Br)c1O	?	?	-4%	45µM*
Cc1nnc(SCC(=O)Nc2sccc2C(N)=O)s1	-17%	-11%	5%	-8%
COc1ccc(C(=O)NC2CC2)cc1OC1CCN(Cc2ccc(F)c(F)c2)CC1	?	?	3%	6%
Cc1ccc2onc(CC(=O)N3CCN(c4ccc(F)cc4)CC3)c2c1	/	/	/	-32%
CC(=O)Nc1ccc(NC(=O)Cc2ccc(S(=O)(=O)N3CCCCC3)cc2)cc1	?	?	5%	-27%
OCCCN1CCN(CCOc2ccccc2-c2ccccc2)CC1	10µM*	?	-6%	-1%
COc1ccc(-c2nc3ccccc3c(=O)n2CCN2CCOCC2)cc1	?	6%	-1%	-1%
CN(C)c1ccc(N2CN=C3SCC(=O)N3C2)cc1	?	1.5µM*	-11%	?
CC(C)Cn1c(=O)c2ccccc2n2c(CCC(=O)N3CCN(c4ccccc4)CC3)nnc12	/	/	/	4%
Cc1nc2ccccc2c(=O)n1-c1ccccc1C(F)(F)F	?	?	-2%	-1%
CCOc1cc2[nH]c(=O)n(CCCCC(=O)N3CCN(c4cccc(Cl)c4)CC3)c(=O)c2cc1OCC	/	/	/	-2%
COC(=O)c1ccccc1NC(=O)COC(=O)c1ccco1	0%[5.75 µM]	4%	-5%	-22%
CC(C)[C@H](NC(=O)[C@@H]1Cc2c([nH]c3ccccc23)C2c3ccccc3C(=O)N21)C(=O)NCC1CCCO1 (stereo partly specified)	?	?	1%	0%
Cc1cc(C(=O)OCC(=O)N(CC(C)C)c2c(N)n(Cc3ccccc3)c(=O)[nH]c2=O)c2ccccc2n1	?	?	11%	-8%
NCCNC(=O)c1ccc(Cl)cn1	-14%	-11%	/	/
Cn1c(N)c(C(=O)COC(=O)/C=C/c2ccc(F)cc2)c(=O)n(C)c1=O	?	?	5%	-17%
O=C(Nc1ccccc1F)c1nc(SCc2ccccc2F)ncc1Cl	/	/	/	7%
O=C(NCc1cccnc1)c1ccccc1NS(=O)(=O)c1ccc(F)cc1	51%	-28%	0%	-1%
CC1=NN(C(N)=S)C(=O)C1N=Nc1cccc(C)c1 (stereo unspecified)	?	12µM*	1%	-13%
Cc1cc(NCc2ccc(Cl)cc2)n2cnnc2n1	/	/	/	0%
